Several values for one entry are separate records, joined by “and”; a condition that tells them apart may be missing. Equal entries are not always repeated. Compounds without any hit were thinned out: in the full panel of roughly 83,000, 20% have a hit.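 Activity criterion: percent growth below 10, measured after cells in 96-well plates were exposed to a single compound concentration for 48 hours.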 Activity calls are given as the source filed them.
System: UACC-62 melanoma
Assay: NCI-60 one-dose screen, 48 h (100 = growth as untreated, 0 = no growth, -100 = all killed)
Settings: 10 µM unless noted

O=Cc1ccc(-c2ccc(-c3ccc(CO)s3)o2)s1
growth: -65% [100 µM] (active) and -100% [100 µM] (active)

Cn1c(COC(=O)NC2CCCCC2)c(COC(=O)NC2CCCCC2)c2ccc3cc(Cl)c(Cl)cc3c21
growth: -50.6% [100 µM] (active)

C=C1C(=O)C2=CC1CCC(=O)C1(C)CCC(OC(C)=O)C(C)(C)C1CC2O (stereo not drawn)
growth: -95.4% [100 µM] (active) and -100% [100 µM] (active)
